Laboratory results reported in PubChem BioAssay AID693 (University of Pittsburgh Molecular Library Screening Center, 2007).
The whole screen tested about 97,000 compounds, of which about 130 (0.13%) were called active. No stated cut-off is given here; in the data, active means inhibition above about 34% (passing the limit was not always enough); inactive means the rest. This excerpt belongs to a sample that is enriched for actives.

Target: Serine/threonine-protein kinase PLK1 (Homo sapiens) (UniProt P53350)
Experiment: Plk1 polo box domain binding inhibitors, primary screen, biochemical, fluorescence polarization (AID 693)
Details: Plk1 PBD phosphopeptide binding, hits give high values,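 tested at about 20 µM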

Chain of Serine/threonine-protein kinase PLK1 (Homo sapiens) (P53350 whole entry, looked up, the tested form may be a part): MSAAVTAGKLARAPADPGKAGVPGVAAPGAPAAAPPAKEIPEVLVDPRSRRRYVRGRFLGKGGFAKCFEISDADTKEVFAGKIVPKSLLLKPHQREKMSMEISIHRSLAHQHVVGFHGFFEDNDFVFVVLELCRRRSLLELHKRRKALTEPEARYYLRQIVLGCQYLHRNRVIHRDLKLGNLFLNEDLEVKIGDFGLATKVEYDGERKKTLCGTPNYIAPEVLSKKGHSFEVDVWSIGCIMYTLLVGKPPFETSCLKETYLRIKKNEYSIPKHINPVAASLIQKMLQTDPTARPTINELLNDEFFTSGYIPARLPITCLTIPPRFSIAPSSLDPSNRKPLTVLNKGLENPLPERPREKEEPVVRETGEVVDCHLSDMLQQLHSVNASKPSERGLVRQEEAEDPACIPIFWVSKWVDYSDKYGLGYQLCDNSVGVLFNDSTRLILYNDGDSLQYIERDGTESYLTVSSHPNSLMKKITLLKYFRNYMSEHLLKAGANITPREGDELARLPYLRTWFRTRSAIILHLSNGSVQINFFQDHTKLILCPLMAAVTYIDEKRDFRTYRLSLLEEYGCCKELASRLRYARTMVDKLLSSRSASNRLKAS

inhibition, inactive:
COc1ccc(S(=O)(=O)NCc2ccc(C(=O)N(C)Cc3ccco3)cc2)cc1 -4.97%, COc1cc(C(=S)N2CCOCC2)cc(OC)c1OC(=O)c1cc([N+](=O)[O-])cc([N+](=O)[O-])c1 -2.97%, O=C1CCN(C(=O)Nc2ccccc2)N1 11.2%, COc1ccc(C2CC(=O)Nc3cc(C)c(C)cc32)c(OC)c1OC (stereo not given) 3.42%, CC1(C)CC(CC(=O)O)C(=O)O1 (stereo not given) -18.7%, CC1(C)Cc2cccc(OCC(N)=O)c2O1 0.26%, C=CCn1c(N)cc(=O)nc1SCC(=O)Nc1cccc2ccccc12 15.4%, CCCC(C)C(=O)Nc1ccc(NC(C)=O)cc1 (stereo not given) -14.8%, Cc1ccc(S(=O)(=O)N(c2cccc(C)c2)C2CCS(=O)(=O)C2)cc1 (stereo not given) -7%, CCC(C)n1c(-c2cc(OC)c(OC)c(OC)c2)nc2nc3ccccc3nc21 (stereo not given) 14.5%, COc1ccc(NC(=O)Cn2c(-c3ccc(OC)cc3)cn(-c3ccc(C)cc3)c2=O)cc1 4.16%, O=C(CSCc1ccc(Cl)cc1)N1CCN(Cc2ccc3c(c2)OCO3)CC1 -16.3%, O=C(CCCn1c(SCC(=O)c2ccccc2)nc2ccccc2c1=O)NCC1CCCO1 (stereo not given) 8.37%, CCOC(=O)N1CCN(C(=O)COc2ccc(Cl)cc2C)CC1 -13.2%, CC1CCCN(C(C(=O)Nc2ccc(C(C)C)cc2)c2ccc3c(c2)OCO3)C1 (stereo not given) -23.5%, COC(=O)c1nc2ccccc2s1 -0.85%, COc1ccccc1-c1n[nH]c2c1[C@H](C)CC[C@H]2C(C)C -16.8%, CCCC(O)(c1ccc(OC)cc1)C(CN(C)C)c1ccccc1 (stereo not given) 3.1%, N#Cc1nc(-c2ccc(OCc3ccccc3)cc2)oc1NCCCN1CCOCC1 -11.4%, CC(C)OC(=O)c1c(NC(=O)c2ccco2)sc2c1CCCC2 -34.8%, COc1cc(C(=O)N2CCN(C/C=C/c3ccccc3)CC2)cc(OC)c1C -11.1%, CCCCNC(=O)c1onc(CSc2cccc(OC)c2)c1C(=O)O 25.6%, CC(=O)Nc1ccccc1OC(=O)N1CCOCC1 7.14%, O=C(OCc1cn(-c2ccc(Cl)c(Cl)c2)nn1)c1ccccc1Cl 1.36%, COc1cccc(N2CCN(C(=O)Nc3ccc4c(c3)NC(=O)CO4)CC2)c1 16.5%
